Structures are written as SMILES. In all, about 4,100 compounds went through this assay and about 1,600 (39%) were called active. About 25% were inconclusive and are not listed. Calls come from the whole dose curve; as a rule, active = well fitted inhibition curve with a large enough effect; inconclusive = small, poorly fitted or top-dose-only effect; inactive = no such curve, though single readings can be large or run the other way. This is one part of the list. A call without a number means that no potency is given here.
Potency is the fitted concentration of half-maximal effect.

A short description of the assay: qHTS Validation assay for Inhibitors of Plasmodium falciparum Dd2 growth in vitro. Note: nearly all actives have a fitted effect of over 70% in size. Particulars: P. falciparum Dd2 in RBCs, SYBR Green growth, 72 h; series mostly up to 28.7 µM. Summed up: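 P. falciparum Dd2-infected red blood cells (2.5% hematocrit, 0.3% parasitemia) grown 72 h at 37 °C under 5% O2 with compounds in a titration, 29 uM to 0.5 nM final. Growth read as SYBR Green-1 fluorescence after ~16 h lysis; artesunate 300 nM as positive control.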
A general note: Quantitative high-throughput screening tests each substance at several concentrations.
With `CCc1ccc2oc(-c3ccc(NC(=O)c4cc5ccccc5o4)cc3)nc2c1`, the Potency result was “inactive”.
`CCCCn1cc(C(=O)c2cc(Br)ccc2O)cc(C#N)c1=O`: the Potency was 13.3 µM (active).
To `CCCN(CC1CCOC1)C(=O)c1ccc(F)c(Cl)c1` (centres undefined) belongs “inactive”; to `Cc1cccc(C)c1NC(=O)CN1C(=O)NC(c2ccccc2Cl)C2=C1COC2=O` (centres undefined), “inactive”; to `CC(C)CC(NC(=O)C(NC(=O)OC(C)(C)C)C(C)C)C(=O)NC(CCC(=O)OCc1ccccc1)C(N)=O` (centres undefined), 8.41 µM (active).
In the case of `Cn1cc(CC(=O)N2CCCc3ncc(C(=O)Nc4cccnc4)cc32)c2ccccc21`, the Potency entry is “inactive”.
To `CC(C)CCNC(=O)c1cnc2c(c1)N(C(=O)Cc1cn(C)c3ccccc13)CCC2` belongs “inactive”.
In the case of `Cc1nn(-c2ccccc2)nc1-c1nnc(-c2ccc(C(F)(F)F)cc2)o1`, the Potency result was “inactive”.
Consider `O=C1N(c2ccccc2C(F)(F)F)O[C@@]1(c1ccccc1)C1CCCC1`, for which the Potency is 2.99 µM (active).
`Cc1ccc(Oc2ccc(NC(=O)c3ccco3)cc2)cc1`: the Potency is 10.6 µM (active).
In the case of `COc1cc(-c2nc(-c3ccccc3)c(-c3ccc(Br)cc3)[nH]2)cc(OC)c1O`, the Potency is 2.11 µM (active).
On to `CCOC(=O)Cn1c(=O)c2c(nc(N3CCCCC3)n2C)n(C)c1=O`, for which the Potency result was “inactive”.
The value for `CN(C(=O)c1ccc2c(c1)N(Cc1ccc(F)cc1)C(=O)c1ccccc1S2(=O)=O)C1CCCCC1` was “inactive”.
To `Cc1ccc(NC2=C(c3ccc(C(F)(F)F)cc3)C(=O)c3ccccc32)cc1C` belongs 2.11 µM (active); to `COc1cc2nc(SCc3ccc(F)cc3)n3nc(CCn4c(C)nc5ccccc54)nc3c2cc1OC`, 2.99 µM (active); to `CN1C(=O)C2(CCN(C(=O)c3ccn(C(C)(C)C)c3)CC2)c2ccccc21`, “inactive”.
To `O=C(Cn1ccc2cc(S(=O)(=O)N3CCCCCC3)ccc21)NCCc1ccc(Cl)cc1` belongs “inactive”; to `CC(=O)N1Cc2ccccc2CC2(CCN(Cc3ccccn3)CC2)C1`, “inactive”; to `CC(C)CCN1CCn2c(nn(-c3ccc([N+](=O)[O-])cc3)c2=O)C1`, 17.2 µM (active).
As for `O=C1N(c2ccccc2C(F)(F)F)O[C@@]1(c1ccccc1)C1CCCCC1`, the Potency was 5.31 µM (active).
Turning to `CC1(CCCCc2ccccc2)COc2ccc(C(=O)NC3CCC(O)CC3)cc2N1` (centres undefined), the Potency result is “inactive”.
Take `CC(Oc1ccc(F)cc1)C(=O)Nc1cc(C(F)(F)F)ccc1-n1cncn1` (centres undefined): the Potency was 1.68 µM (active).
The value for `COC(=O)c1cccc(NC(=S)N[C@H]2CO[C@H]3[C@@H]2OC[C@H]3OC(=O)Nc2ccccc2)c1` was “inactive”; that for `CCOC(=O)c1c(CN2CCCCC2)n(C)c2cc(Br)c(O)cc12` was 7.5 µM (active); that for `O=C(Nc1ccc(Nc2ccncc2)cc1)c1ccc(Nc2ccnc3ccc([N+](=O)[O-])cc23)cc1` was 0.75 µM (active).
To `COc1ccccc1CN1CCC(CNC(=O)c2cnn(-c3ccc(Cl)cc3)c2C2CCN(C(=O)OC(C)(C)C)CC2)CC1` belongs 2.66 µM (active); to `Cc1ccc(C(=O)N2CCCN(c3cc(-c4ccc(Br)cc4)[nH]n3)CC2)cn1`, “inactive”; to `O=C(NCc1ccc(F)cc1)c1c2c(nc3ccccc13)C(=O)N(C1CCCCC1)C2`, “inactive”.
`Cc1noc(C)c1-c1cc2cc(CN(C)C)oc2c(NCCOc2ccccc2)n1`: the Potency is 15.3 µM (active).
The value for `COc1ccc(-c2noc(-c3cccn3CC(=O)Nc3cccc(Cl)c3C)n2)cc1F` was “inactive”.
Turning to `CN1C(=O)CS(=O)(=O)C12CCN(C(=O)c1cc(F)ccc1Cl)CC2`, the Potency entry was “inactive”.
As for `CC1=C(C(=O)Nc2ccc(C)cc2C)C(c2ccc([N+](=O)[O-])cc2)n2ncc(C(=O)Nc3ccc(F)cc3)c2N1` (centres undefined), the Potency is 2.99 µM (active).
To `CCCN(CCC)c1nc(-c2ccccn2)nc2ccccc12` belongs 5.31 µM (active); to `COCC(=O)NC1CCC12CCN(C(=O)c1ccc(C)nc1)CC2` (centres undefined), “inactive”.
To `CCCCN(CC)CCNC(=O)c1cc2c(-c3ccc(Cl)cc3)nn(C)c2s1` belongs 0.668 µM (active); to `OC(c1cc(-c2ccc(C(F)(F)F)cc2)nc(C(F)(F)F)c1)C1CCCCN1` (centres undefined), 0.15 µM (active); to `CCC(O)c1cc2n(n1)CCN(C(=O)CN1CCOc3ccccc3C1)C2` (centres undefined), “inactive”.
As for `O=C1CC2(CCN(Cc3cccs3)CC2)Oc2cc(Cl)ccc21`, the Potency was 5.31 µM (active).
Consider `CC(=O)Oc1ccc2ccccc2c1C(NC(=O)C(C)C)c1cccc([N+](=O)[O-])c1` (centres undefined), for which the Potency is 16.8 µM (active).
To `CC(C)Cn1c(-c2ccco2)nc2c(c(=O)c3ccccc3n2C)c1=O` belongs 9.44 µM (active); to `CCc1ccc(NC(=O)CSc2nc3n[nH]c(C)c3c(=N)n2-c2ccc(C)cc2)cc1`, 6.68 µM (active).
The value for `CC(=O)N1Cc2ccccc2CC2(CCN(CC3CCOCC3)C2)C1` (centres undefined) was “inactive”; that for `O=c1cc(-c2ccccc2)c2ccc3c(c2o1)CN(Cc1ccccc1)CO3` was 2.66 µM (active).
To `COc1ccc(-c2ncc3c(n2)OCCN(Cc2ccccc2)C3=O)cc1` belongs “inactive”; to `CN(C)c1ccc(C(=O)NCc2nnc3cc(-c4nc(C5CC5)no4)ccn23)cc1`, “inactive”.
For `COCCN1CCNc2nc(CNCc3cnccn3)n(Cc3ccccc3)c2C1=O`, the Potency result was “inactive”.
The value for `O=C(Nc1ccc(C2=NCCN2)cc1)c1ccc(C(=O)Nc2ccc(C3=NCCN3)cc2)c(Cl)c1` was 0.473 µM (active); that for `CC1=NS(=O)(=O)N(Cc2ccc(F)c(F)c2)C=C1C(=O)O` was “inactive”; that for `Fc1cc(F)cc(CNc2ncncc2-c2nc(-c3ccccc3)no2)c1` was “inactive”.
The value for `CCOC(=O)c1c(S(=O)(=O)N2CCC(C(=O)Nc3ccc(OCC)cc3)CC2)c(C)n(C)c1C` was “inactive”; that for `Cc1ccc(CNCC(O)(c2ccccc2)c2ccc(Cl)cc2)cc1` (centres undefined) was 2.99 µM (active).
On to `COc1cccc(-c2cc3c(=O)n(CCNC(=O)c4cccc5[nH]ccc45)ccn3n2)c1`, for which the Potency entry is “inactive”.
The value for `CCOC(=O)N1CCc2c(sc3nc4n(c(=O)c23)N=C(c2ccc(OC)cc2)CS4)C1` was “inactive”; that for `COc1ccc2nc(C)cc(NCc3cccc(C(F)(F)F)c3)c2c1` was 2.11 µM (active).
As for `Oc1ccc(-c2nc(C3CC3)nc3c2CCN(CC2CCCCC2)CC3)cc1`, the Potency is 4.73 µM (active).
As for `O=C(Nc1ccc2c(N3CCCC3)ncnc2c1)c1ccc(Br)cc1`, the Potency was 4.73 µM (active).
The value for `Cc1nc2c(c(-c3ccc(O)cc3)n1)CN(Cc1ccc(C(F)(F)F)cc1)CCC2` was 4.22 µM (active).
The value for `Cc1cc(C)cc(N2C(N)=NC(N)=NC2c2cccc(Cl)c2)c1` (centres undefined) was “inactive”; that for `COc1cc(Br)c(C(C)NC(=O)c2cccc(Br)c2)cc1OC` (centres undefined) was 2.11 µM (active); that for `COc1ccc(C(=O)N2CCCn3cc(-c4ccccc4F)nc32)cn1` was “inactive”.
To `COc1ccc(NC(=O)O[C@@H]2CC[C@]3(C)C(CC[C@@H](O)[C@H]3CC(=O)NCc3ccccc3OC)[C@]2(C)CO)cc1` (some centres undefined) belongs 6.68 µM (active).
For `CCc1cc(CN(C)C(=O)c2cc(COc3ccccc3F)[nH]n2)on1`, the Potency entry is “inactive”.
To `CCCNC(=O)Nc1ccc(OC2CCN(C(=O)CC)C2)nc1` (centres undefined) belongs “inactive”; to `COc1ccc(-c2[nH]nc3ncc(-c4cccnc4)nc23)cc1F`, 3.85 µM (active).
The value for `CC1CCN(C(=O)c2cc3c(s2)CCC(C(=O)NCCCN2CCOCC2)C3)CC1` (centres undefined) was “inactive”; that for `c1ccc(CNc2nc(-c3ccccn3)nc3ccccc23)cc1` was 5.31 µM (active).
Take `CCCc1cc(=O)oc2cc(C)cc(OCC(=O)Nc3cccnc3)c12`: the Potency was 0.531 µM (active).
Take `CC(=O)N1CCCc2cc(S(=O)(=O)N3CCCC(C(=O)Nc4ccc(C)c(C)c4)C3)ccc21` (centres undefined): the Potency result is “inactive”.
To `Oc1cc(NCc2ccc(F)cc2)cc2cccnc12` belongs 4.73 µM (active); to `CCOc1ccccc1C1c2[nH]c3ccccc3c2C[C@H]2C(=O)N(C3CCN(Cc4ccccc4)CC3)CC(=O)N12` (some centres undefined), 2.37 µM (active); to `COc1ccc(C(=O)N2CCC(c3nc(C4CCOCC4)no3)CC2)cn1`, “inactive”.
`Cn1cnc(S(=O)(=O)N2CCCOCCNC(=O)[C@@H]3CCC[C@@H]32)c1`: the Potency entry is “inactive”.
Turning to `CC(OC(=O)CCc1cc(C(C)(C)C)c(O)c(C(C)(C)C)c1)C(=O)NC1CC1` (centres undefined), the Potency is 4.73 µM (active).
The value for `COc1ccc(CCNC(=O)c2cc(C(=O)c3cc(Cl)ccc3O)cn(CCc3ccc(OC)cc3)c2=O)cc1` was 3.76 µM (active).
Regarding `COCCOc1cc(-c2noc([C@@H]3CCCN3CC3CC3)n2)ccn1`, the Potency was 15.3 µM (active).
As for `N#Cc1ccc(CN2CCc3n[nH]c(=O)n3CC2)cc1`, the Potency entry is “inactive”.
The value for `COc1ccc(-n2cc(CNC3CCN(C)CC3)c(-c3cccc(F)c3)n2)cc1` was 10.6 µM (active); that for `Cc1nccn1C1(C(=O)O)CCN(Cc2ccc(-c3ccn[nH]3)o2)CC1` was “inactive”.
In the case of `Cc1ccc(-c2nc(CN3CCCC3=O)no2)cc1`, the Potency entry is “inactive”.
To `CCN1CCN(Cc2ccc(NC(=O)c3cc(NC(=O)C4=NN(c5ccccc5)C(=O)C4)cc(OC)c3)cc2C(F)(F)F)CC1` belongs 8.41 µM (active).
To `Cc1cccc(C(=O)N2CCc3cc(CNC(=O)c4ccc(Br)o4)ccc32)c1` belongs 9.44 µM (active).
Turning to `CCOc1cc(C2NC(=O)c3c(sc4c3CCN(C)C4)N2)ccc1OC(=O)c1ccccc1Cl` (centres undefined), the Potency entry is “inactive”.
For `CCc1ccc(OCC(=O)Nc2ccc(-c3nc4ncccc4o3)cc2)cc1`, the Potency entry is “inactive”.
To `Cc1ccc(CN2CCc3nc(C(=O)Nc4nc(C)cs4)oc3CC2)cc1` belongs “inactive”.
To `O=C(CN1CCN(S(=O)(=O)c2cccs2)CC1)NCC1CCCCC1` belongs “inactive”; to `CCOc1ccc(NC(=O)c2nnn3cc(C)[nH]c(=O)c23)cc1`, 10.6 µM (active).
The value for `CC(C)(C)NC(=O)C1CCCN(C2CCN(C3Cc4ccccc4C3)CC2)C1` (centres undefined) was “inactive”; that for `CCN1CCN(c2cc(C)c3cc(NC(=O)/C=C/c4ccc(OCCC(C)C)cc4)ccc3n2)CC1` was 2.11 µM (active); that for `CNC(=O)c1cnc2c(c1)N(C(=O)Cc1ccc(C(C)C)cc1)CCC2` was “inactive”.
On to `Cc1ccc(C(=O)Nc2ccc(OCc3cc(=O)n4c(C)csc4n3)cc2)cc1`, for which the Potency entry is “inactive”.
For `CC(=O)N1CCN(c2nc3c(s2)CC(C(=O)NCc2cccc(Cl)c2)CC3)CC1` (centres undefined), the Potency entry was “inactive”.
The value for `O=C1NC(=NC2CCCCC2)C2(CCN(Cc3ccccc3)C2)N1c1cc(F)cc(F)c1` (centres undefined) was 4.22 µM (active); that for `CCCn1cc(SCC(=O)NCc2ccco2)c2ccccc21` was 8.41 µM (active).
On to `CCc1cccc(NC(=O)C2CCN(C(=O)c3nnn4c3COC(c3ccc(C)cc3)C4)CC2)c1` (centres undefined), for which the Potency entry was “inactive”.

For the origin of these results see PubChem BioAssay AID1347416 (National Center for Advancing Translational Sciences (NCATS), 2020).
